From PubChem BioAssay (NCATS) come the findings set out here.

Records with an inconclusive call do not appear. The source made the active and inactive calls. Calls come from the whole dose curve; as a rule, active = well fitted curve in the direction sought with a large enough effect; inconclusive = small, poorly fitted or top-dose-only effect, or another doubt; inactive = no such curve, though single readings can be large; an effect the other way counts as inactive or inconclusive.

Assay [1] deals with AA1029. In words: qHTS profiling for inhibitors of Plasmodium falciparum proliferation (AID 504749). Note: nearly all actives have a fitted effect of over 60% in size. Note: potency is the fitted concentration of half-maximal effect. The following applies: P. falciparum in erythrocytes, SYBR Green DNA, 72 h; series mostly up to 28.7 µM. An outline of the steps: (§1)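 Three-day growth assay of blood-stage parasites in erythrocytes (0.3% parasitemia, 2.5% hematocrit) at 37 C, 5% CO2, quantified by SYBR Green DNA staining after overnight detergent lysis.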
Background: Quantitative high-throughput screening tests each substance at several concentrations.

For assay [2], the system named is AS120. The assay is described as above. The following applies: P. falciparum in erythrocytes, SYBR Green DNA, 72 h; series mostly up to 28.7 µM. The method, boiled down: as §1
In assay [3] the test system is ATS189. Described as above. The following applies: P. falciparum in erythrocytes, SYBR Green DNA, 72 h; series mostly up to 28.7 µM. An outline of the steps: as §1
Assay [4] has as its system CP194. Described as above. The following applies: P. falciparum in erythrocytes, SYBR Green DNA, 72 h; series mostly up to 28.7 µM. The method, boiled down: as §1
Assay [5] concerns CP201. The description is as above. The following applies: P. falciparum in erythrocytes, SYBR Green DNA, 72 h; series mostly up to 28.7 µM. The method, boiled down:
as §1

The test system of assay [6] is CP203. The description is as above. The following applies: P. falciparum in erythrocytes, SYBR Green DNA, 72 h; series mostly up to 28.7 µM. An outline of the steps: as §1
Assay [7] deals with CP215. The description is as above. The following applies: P. falciparum in erythrocytes, SYBR Green DNA, 72 h; series mostly up to 28.7 µM. The method, boiled down:
as §1

Assay [8] concerns CP237. Described as above. The following applies: P. falciparum in erythrocytes, SYBR Green DNA, 72 h; series mostly up to 28.7 µM. The method, boiled down:
as §1

Assay [9] relates to CP252. The assay is described as above. The following applies: P. falciparum in erythrocytes, SYBR Green DNA, 72 h; series mostly up to 28.7 µM. The method, boiled down:
as §1

For assay [10], the system named is CP256. Described as above. The following applies: P. falciparum in erythrocytes, SYBR Green DNA, 72 h; series mostly up to 28.7 µM. An outline of the steps:
as §1

In assay [11] the test system is CP265. The description is as above. The following applies: P. falciparum in erythrocytes, SYBR Green DNA, 72 h; series mostly up to 28.7 µM. An outline of the steps:
as §1

For assay [12], the system named is CP266. The assay is described as above. The following applies: P. falciparum in erythrocytes, SYBR Green DNA, 72 h; series mostly up to 28.7 µM. The method, boiled down: as §1
Assay [13] deals with CP268. Described as above. The following applies: P. falciparum in erythrocytes, SYBR Green DNA, 72 h; series mostly up to 28.7 µM. The method, boiled down:
as §1

Assay [14] has as its system CP291. The description is as above. The following applies: P. falciparum in erythrocytes, SYBR Green DNA, 72 h; series mostly up to 28.7 µM. An outline of the steps:
as §1

For assay [15], the system named is CP329. The description is as above. The following applies: P. falciparum in erythrocytes, SYBR Green DNA, 72 h; series mostly up to 28.7 µM. An outline of the steps: as §1
The subject of assay [16] is PC15. The description is as above. The following applies: P. falciparum in erythrocytes, SYBR Green DNA, 72 h; series mostly up to 28.7 µM. The method, boiled down: as §1
For assay [17], the system named is TAB109. The assay is described as above. The following applies: P. falciparum in erythrocytes, SYBR Green DNA, 72 h; series mostly up to 28.7 µM. The method, boiled down: as §1
Assay [18] concerns CP297. Described as above. The following applies: P. falciparum in erythrocytes, SYBR Green DNA, 72 h; series mostly up to 28.7 µM. The method, boiled down: as §1
Assay [19] relates to ECU. Described as above. The following applies: P. falciparum in erythrocytes, SYBR Green DNA, 72 h; series mostly up to 28.7 µM. The method, boiled down:
as §1

The nature of assay [20]: S16 Schwann cell viability assay (CellTiter-Glo assay) (AID 624031).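 Note: native untransfected S16 rat Schwann cells; nearly all actives have a fitted effect of over 70% in size.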 The following applies: S16 rat Schwann cells viability, 24 h; series mostly up to 57.5 µM. The method, boiled down:
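Rat S16 Schwann cells without reporter constructs received compound or DMSO for 24 h at 37 °C under 5% CO2. Cellular ATP was then quantified by CellTiter-Glo luminescence, with vehicle wells defined as 0% activity and cell-free wells as reference.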
On the technique in general: ATP-based viability assays read luminescence as a measure of living cells.

As for `CC1CCC(O)C/C1=C\C=C1/CCCC2(C)C1CCC2C(C)/C=C/C(C)C(C)C` (centres undefined), the Potency result in assay [1], in assay [2], in assay [3], in assay [4], in assay [5] and in assay [6] was “inactive” each time. Moreover, the Potency result in assay [7], in assay [8], in assay [9], in [10], in assay [11] and in [12] was “inactive” in each case. Moreover, the Potency result in [13], in assay [14], in assay [15], in assay [16] and in assay [17] was “inactive” throughout.
With `Oc1cc2cc(CCN3CCN(c4nsc5ccccc45)CC3)c(Cl)cc2[nH]1`, the Potency result in assay [1], in assay [3], in [4], in assay [5], in assay [6] and in assay [7] was “inactive” throughout. The Potency result in assay [9], in [10], in [11], in assay [12], in assay [18] and in [15] was “inactive” each time. In addition, in assay [19], the Potency result is “inactive”.
Take `C=CCN1CC(C(=O)N(CCCN(C)C)C(=O)NCC)CC2c3cccc4[nH]cc(c34)CC21` (centres undefined): the Potency result in assay [4], in [5], in assay [7], in assay [11], in assay [12] and in [13] was “inactive” throughout. Also, the Potency result in assay [18] and in assay [15] was “inactive” in each case. For the same compound, the Potency in [8] is 8.91 µM (active).
Take `C=C1CCC(O)C/C1=C/C=C1\CCC[C@]2(C)[C@@H]([C@H](C)/C=C/[C@H](C)C(C)C)CC[C@@H]12` (some centres undefined): the Potency result in assay [20], in assay [1], in assay [4], in assay [5], in assay [6] and in [7] was “inactive” throughout. Further, the Potency entry in assay [8], in assay [12], in assay [13], in assay [14], in assay [18] and in [15] was “inactive” each time.
Regarding `COC(=O)C1[C@@H](OC)C(OC(=O)COc2ccc(OC)cc2)C[C@@H]2CN3CCc4c([nH]c5cc(OC)ccc45)[C@H]3C[C@H]12` (some centres undefined), the Potency entry in [20], in assay [5], in assay [6], in assay [7], in assay [12] and in [18] was “inactive” in each case. The Potency is 10 µM (active) in assay [1], 11.2 µM (active) in [2] and 11.2 µM (active) in assay [3].
Consider `C=C1CC[C@H](O)C/C1=C/C=C1\CCC[C@]2(C)[C@@H]([C@H](C)CC[C@@H](O)C(C)(C)O)CC[C@@H]12`, for which the Potency result in [20], in [5], in [6], in [7], in assay [12] and in assay [13] was “inactive” throughout. Moreover, the Potency result in assay [15] was “inactive”. In addition, the Potency in [2], in assay [8] and in [19] was 10 µM (active) each time.
In the case of `C[C@@H]1CC2[C@@H]3C[C@H](F)C4=CC(=O)C(Cl)=C[C@]4(C)[C@@]3(F)[C@H](O)C[C@]2(C)[C@@]1(O)C(=O)CO` (some centres undefined), the Potency entry in [20], in assay [3], in [4], in assay [5], in assay [7] and in assay [10] was “inactive” each time. Besides, the Potency entry in assay [11], in assay [12], in [13], in assay [14], in [18] and in [15] was “inactive” throughout. Besides, the Potency entry in assay [16] is “inactive”.
For `CCC(=O)OC1C(N(C)C)CC(C)O[C@H]1O[C@H]1[C@H](C)[C@@H](O[C@H]2CC(OC)[C@@H](O)C(C)O2)[C@H](C)C(=O)O[C@@H](CC)[C@](C)(O)[C@@H](O)[C@H](C)C(=O)[C@@H](C)C[C@]1(C)O` (some centres undefined), the Potency entry in assay [20], in assay [2], in assay [3], in assay [4], in assay [5] and in assay [6] was “inactive” in each case. The Potency entry in assay [8], in [12], in assay [13], in assay [14] and in assay [16] was “inactive” throughout.
As for `CCN(CC)CCOCCOC(=O)C(CC)(CC)c1ccccc1` (tested in a mixture with another compound), the Potency entry in assay [20], in [19] and in assay [17] was “inactive” in each case. The results for the Potency in [6], in [10] and in assay [11] were 4.26 µM (active), 5.62 µM (active) and 1.12 µM (active), respectively.
As for `CC[C@H]1OC(=O)[C@H](C)C(=O)[C@H](C)[C@@H](OC2O[C@H](C)C[C@H](N(C)C)[C@@H]2O)[C@@](C)(OC)C[C@@H](C)C(=O)[C@@H](C)C2N(CCCCn3cnc(-c4cccnc4)c3)C(=O)O[C@@]21C` (some centres undefined), the Potency entry in assay [20], in assay [4], in assay [5], in assay [6], in assay [7] and in assay [9] was “inactive” each time. Further, the Potency result in assay [10], in assay [11], in [12], in assay [13], in assay [14] and in assay [15] was “inactive” in each case. In [16], the Potency entry is “inactive”. The Potency in assay [19] is 10 µM (active).
For the compound `Cc1cncc(C(=O)O)[n+]1[O-]`, the Potency entry in assay [20], in [4], in [5], in [7], in assay [8] and in [13] was “inactive” each time. Besides, the Potency entry in assay [14], in assay [18], in assay [15] and in assay [16] was “inactive” in each case.
Turning to `CCC1OC(=O)C[C@@H](O)[C@H](C)[C@@H](OC2OC(C)CC(N(C)C)C2O)[C@@H](CC=O)C[C@@H](C)C(=O)/C=C/[C@]2(C)OC2C1C` (some centres undefined), the Potency entry in assay [20] and in [16] was “inactive” each time. The Potency in assay [8] was 5.01 µM (active); in assay [9], 3.55 µM (active); in [10], 2.24 µM (active); in [18], 2.13 µM (active); in [17], 0.794 µM (active).
In the case of `O=C(O)c1ccccc1-c1c2ccc(=O)cc-2oc2cc(O)ccc12`, the Potency result in assay [20], in [6], in assay [7], in assay [12], in [14] and in assay [15] was “inactive” throughout.
`CC1=C(/C=C/C(C)=C\C=C\C(C)=C\C=C\C=C(C)\C=C\C=C(C)\C=C\C2=C(C)C[C@@H](O)CC2(C)C)C(C)(C)C[C@H](O)C1`: the Potency entry in assay [20], in assay [4], in [5], in assay [6], in assay [7] and in assay [10] was “inactive” in each case. Further, the Potency entry in assay [11], in [13], in assay [14] and in assay [15] was “inactive” each time. Besides, the Potency in [1] is 12.6 µM (active); in assay [2] it was 12.6 µM (active); in assay [8], 11.2 µM (active); in [19] it was 14.1 µM (active).
As to `C=C1N[C@]2(C(=O)COC(C)=O)[C@@H](C[C@H]3[C@@H]4CCC5=CC(=O)C=C[C@]5(C)[C@H]4[C@@H](O)C[C@@]32C)O1`, the Potency entry in assay [20], in [8], in assay [9], in [10], in assay [11] and in assay [12] was “inactive” in each case. Further, the Potency result in assay [18], in assay [19], in assay [16] and in [17] was “inactive” throughout.
In the case of `O=C(NC(CO)C(O)c1ccc([N+](=O)[O-])cc1)C(Cl)Cl` (centres undefined), the Potency entry in [20], in assay [4], in assay [5], in assay [6], in assay [19] and in assay [16] was “inactive” in each case. Besides, the Potency in assay [10] was 11.2 µM (active); in assay [14], 3.01 µM (active).
